Sampled rows, rich in hits. Any-hit rate of the full collection: about 11%.
HPGD block: inhibitors of human 15-hydroxyprostaglandin dehydrogenase (HPGD). Potency, µM, without a hit: at the highest dose activity change, negative = inhibition, actives largely listed as inhibitors. purified HPGD, NADH fluorescence kinetic, PGE2 substrate. P15428. AID 894. 4.3% of 150,000 active; active = well fitted inhibition curve with a large enough effect, not every such curve was filed as active; inconclusive = small, poorly fitted or top-dose-only effect, or another doubt; inactive = no such curve, though single readings can be large or run the other way; also: potency is read from the fitted curve at half-maximal effect; % is scaled to controls: 0 for no effect and ±100 for the full control effect
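NADH formation kinetics: reaction with 30 uM PGE2 and 1 mM NAD+ (final), 20 nM enzyme, Tris-HCl pH 8 with Tween 20, after 15 min compound preincubation at room temperature. Fluorescence change, last versus first of five reads.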
HTT ATP protect: Huntington cell model cytoprotection by ATP luminescence; 0.14% of 230,000 active; Potency, µM (top dose mostly 56.4 µM), for the others: cytoprotection (ATP increase), most hits filed as activators; PC12 HTT-Q103 induced, cytoprotection, ATP luminescence, 40 h; also: potency is read from the fitted curve at half-maximal effect; % of control where 0% means no effect; nearly all actives have a fitted effect of over 45% in size
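Compounds added alongside 100 nM tebufenozide, which induces toxic Q103 huntingtin exon 1-GFP in stable PC12 cells; surviving cells quantified by luminescent ATP measurement. Medium: phenol red-free DMEM, 5% equine and 5% calf serum.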
CBFb RUNX1 block: CBF-beta/RUNX1 interaction disruption; 230,000 tested, under 10 active; Q01196+Q13951; Potency, µM (doses to about 59.8 µM), for inactives: at the highest dose activity, negative = inhibition, usual class: inhibitors; AlphaScreen CBFb-His/RUNX1-biotin binding, biochemical; AID 1477; also: % of control where 0% means no effect
Target sequence (Q01196 whole entry, looked up): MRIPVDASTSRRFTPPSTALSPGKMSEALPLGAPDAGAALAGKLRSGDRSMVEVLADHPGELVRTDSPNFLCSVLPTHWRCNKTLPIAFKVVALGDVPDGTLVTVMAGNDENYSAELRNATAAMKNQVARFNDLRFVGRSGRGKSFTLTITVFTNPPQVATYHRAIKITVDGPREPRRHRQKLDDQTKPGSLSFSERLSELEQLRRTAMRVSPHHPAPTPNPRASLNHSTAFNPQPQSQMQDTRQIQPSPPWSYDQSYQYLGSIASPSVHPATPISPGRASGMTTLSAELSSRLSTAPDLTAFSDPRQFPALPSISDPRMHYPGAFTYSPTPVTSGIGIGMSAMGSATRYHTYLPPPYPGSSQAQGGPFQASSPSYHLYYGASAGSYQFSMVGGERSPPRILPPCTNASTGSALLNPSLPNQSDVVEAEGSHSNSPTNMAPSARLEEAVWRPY
Target sequence (Q13951 whole entry, looked up): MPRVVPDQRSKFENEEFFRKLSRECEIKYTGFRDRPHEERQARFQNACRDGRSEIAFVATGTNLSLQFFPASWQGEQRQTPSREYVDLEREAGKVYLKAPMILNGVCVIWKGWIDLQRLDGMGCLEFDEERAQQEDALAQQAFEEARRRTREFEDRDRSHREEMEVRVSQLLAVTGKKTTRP
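CBF-beta (His) and RUNX1 (biotin), 30 nM each; 20 min preassociation; + compound, 15 min; + beads 50 ng each (Ni, streptavidin), 90 min; RT; AlphaScreen read.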
HttQ103 aggreg: inhibitors of mutant huntingtin aggregate formation in PC12 cells; PC12 HttQ103-GFP aggregates, Acumen cytometry, 40 h; Potency, µM (doses to about 46.1 µM), inactives show top-dose activity change, negative = inhibition, most hits filed as inhibitors; 1.1% of 220,000 active; AID 1688; also: potency is read from the fitted curve at half-maximal effect; % is scaled to controls: 0 for no effect and ±100 for the full control effect; nearly all actives have a fitted effect of over 60% in size
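Steps: seed 1500 PC12 HTTQ103-GFP cells/well; add tebufenozide, 100 nM final; add compound titration; add ATPLite reagent; quantify GFP aggregates by laser scanning cytometry.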
ALDH1A1 inh: blocks purified human ALDH1A1 activity | Potency, µM (doses to about 75.3 µM), without a hit: at the top dose activity, negative = inhibition, most hits filed as inhibitors | P00352 | AID 1030 | Purified ALDH1A1, NADH fluorescence, propionaldehyde substrate | 7.3% of 220,000 active; active = well fitted inhibition curve with a large enough effect, not every such curve was filed as active; inconclusive = small, poorly fitted or top-dose-only effect, or another doubt; inactive = no such curve, though single readings can be large or run the other way;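 also: potency is read from the fitted curve at half-maximal effect; plate controls were no enzyme wells and a reference inhibitor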
PNC assembly inh: inhibitors of perinucleolar compartment assembly | activity change (PNC), negative = inhibition, % at 10 µM | AID 2417 | 3.1% of 140,000 active | PC3M PTB-GFP, PNC prevalence imaging, 16 h; stronger effect = lower value;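 active = readout at or below -70, meaning at least 70% loss of cells showing the perinucleolar compartment, a nuclear body marking cancer cells; inconclusive = readout between -30 and a set limit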;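 also: plate controls were DMSO wells for no effect and camptothecin positive control wells for full effect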
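Compounds are pinned in duplicate onto adhered PC3M cells stably expressing GFP-tagged PTB and incubated 16 h at 37 C. Cells are then fixed, nuclei stained with Hoechst, and PNC-positive cells counted.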
* marks the source's active call; other numbers are inactive results; ? = inconclusive; · = no result shown; [ ] = another dose, or the depositor's remark. Unless noted, calls follow the shape of the dose curve; as a rule, active = well fitted curve in the direction sought with a large enough effect; inconclusive = small, poorly fitted or top-dose-only effect, or another doubt; inactive = no such curve, though single readings can be large; an effect the other way counts as inactive or inconclusive.

SMILES | HPGD block | HTT ATP protect | CBFb RUNX1 block | HttQ103 aggreg | ALDH1A1 inh | PNC assembly inh
CCCOc1ccc(-c2nc(C#N)c(N3CCN(CC)CC3)o2)cc1 | ? | 0%[0.074 µM] | -6% | 4% | ? | 27
CCC(NC(=O)c1ccccc1O)c1ccccc1 (configuration not stated) | ? | 11%[0.074 µM] | 9% | -32% | ? | -109*
CCC1Oc2nc(SC)nnc2-c2ccccc2N1C(=O)c1ccccc1 (configuration not stated) | -11% | -8% | 2% | 4% | -7% | 1
CC(C)[C@@H]1NC(=O)[C@H](CCCCN)NC(=O)[C@H](Cc2c[nH]c3ccccc23)NC(=O)[C@H](Cc2ccc(O)cc2)NC(=O)[C@H](C)N(C)C(=O)[C@H](Cc2ccccc2)NC1=O | · | -12%[1.9 µM] | · | · | · | ·
COc1ccc(CCCc2nnc(SCC(=O)NN)o2)cc1 | · | -12% | 4% | -24% | 7.9µM* | ·
O=C(CCCCCNC(=S)Nc1ccccc1)C[N+](=O)[O-] | · | -8% | 2% | 1% | 3.5µM* | ·
CC(=O)Nc1ccc(C(=S)NCCCO)cc1 | · | -37% | -1% | 6% | ? | ·
CCn1c(SCC(=O)Nc2ncc(C(F)(F)F)cc2Cl)nnc1-c1ccccc1 | -7% | -13%[1.9 µM] | -4% | 3% | 4% | ?
CC(C)(C)N1CC(c2nc3ccccc3n2CCOc2ccccc2)CC1=O (configuration not stated) | -7% | -14%[10 µM] | -3% | 8% | 3.2µM* | 20
Cc1ccc(CSCC(=O)Nc2ccc3c(c2)OCO3)cc1 | -26% | -32% | -26% | -8% | 7.9µM* | -3
CC[N+](C)(CC)CC(=O)Nc1c(C)cccc1C | -19% | -6% | ? | · | -4% | ·
O=C(CSc1nnc(COc2ccc(F)cc2)o1)N1c2ccccc2CCc2ccccc21 | -14% | -52% | -2% | ? | 3.2µM* | -19
COc1cccc(NC(=O)Cn2c(CCC(=O)O)ccc2-c2ccccc2)c1 | · | -15% | -5% | 1% | -6% | ·
COC1=C(Nc2ccccc2)C(=O)c2ccccc2C1=O | 10µM* | -27%[10 µM] | -1% | 6% | 2.2µM* | ?
CC(C)CCN1C(=O)c2ccc(-c3nc4ccccc4c(=O)o3)cc2C1=O | ? | 0% | 1% | 8% | 7.1µM* | 11
COC(CNC(=O)c1ccc(N2CCC3(CC2)OCCO3)c([N+](=O)[O-])c1)OC | -16% | -10%[10 µM] | 1% | 8% | 28µM* | 30
COc1cccc(C(=O)CSc2nc3ccccc3n2CC(=O)N(C(C)C)C(C)C)c1 | -8% | 2%[10 µM] | 4% | -6% | -2% | -100*
Cc1ccc(Sc2cnn(-c3ccccc3)c(=O)c2Cl)cc1 | -5% | 3% | 9% | -12% | 0% | ?
CCOc1cc(C2CC(=O)Nc3cc(C)c(C)cc32)ccc1O (configuration not stated) | -2% | -8% | -4% | -9% | 5% | -139*
CCN(CC)S(=O)(=O)c1ccc(NC(=O)CSc2nnc(-c3ccc(F)cc3)o2)cc1 | -2% | -16% | 4% | -18% | -5% | -107*
O=C(c1ccccc1[N+](=O)[O-])N1CCc2ccccc2C1 | 13µM* | 35%[10 µM] | -1% | -8% | 2% | 5
CCCC(=O)N1CCN(c2ccc(NC(=S)NC(=O)c3cccc(C)c3)cc2)CC1 | · | 15%[10 µM] | -3% | -32% | 20µM* | ·
C[C@@H](CN(C)C)CN1c2ccccc2CCc2ccccc21 | -4% | -14%[40.3 µM] | -5%[21.7 µM] | 0%[20.6 µM] | 8%[20.9 µM] | ·
COCCCNC1=C(Cl)C(=O)c2ccccc2C1=O | · | -17%[10 µM] | -18% | 2%[9.22 µM] | · | ·
O=C(NCCN1CCOCC1)C1(C(F)(F)F)CC(CCCO)CCCO1 (configuration not stated) | · | · | 9% | · | · | ·
COCCSc1nnc(NC(=O)C2CCCO2)s1 (configuration not stated) | -8% | 3% | 7% | 4% | 5% | -24
Cc1c(C(=O)N2CCCCC2)sc(NC(=O)C(C)C)c1C#N | 13µM* | 14% | -4% | 8% | 3% | 22
O=c1c(CCc2ccccc2)nc2cncnc2n1-c1ccccc1 | -28% | -1% | · | · | ? | ·
COc1ccc(/C=C2\SC(=S)N(CC(=O)N3CCN(C)CC3)C2=O)cc1 | · | 16%[10 µM] | 1% | -17%[9.22 µM] | · | ·
COc1ccc(CSc2nncn2N)cc1[N+](=O)[O-] | -15% | 3%[10 µM] | 5% | 7% | ? | -89*

Assay outcomes deposited in PubChem BioAssay by National Center for Advancing Translational Sciences (NCATS).
